# Sampled rows, rich in hits. Any-hit rate of the full collection: about 13%.
# HCV inhibitor: blocks hepatitis C virus. Huh7.5.1 HCVcc-Cre infection, luciferase reporter, 44 h. hit rate 3.4% among 340,000. Potency, µM (highest dose often 41.8 µM), for inactives: top-dose activity change, negative = inhibition, most hits filed as inhibitors; further: potency means the concentration at half of the fitted maximal effect
#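 Cells (1,000/well) were plated 4 h before compound, then infected with HCVcc-Cre virus (~0.5 moi). After 44 h further culture, infection was read as luciferase luminescence following a 15 min substrate incubation at room temperature.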
# Pf growth 96h: P. falciparum growth inhibition at 96 hour, primary screen for plastid delayed-death inhibitors | P. falciparum luciferase reporter growth, 96 h | Potency, µM (doses to about 28.7 µM), for the others: at the highest dose activity change, negative = inhibition, hits mostly inhibitors | hit rate 6.9% among 320,000; further: potency means the concentration at half of the fitted maximal effect
#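 96 h incubation, 37 C, 5% CO2, of luciferase-reporter P. falciparum-infected RBCs (2% hematocrit, 0.05% parasitemia final) with test compounds; endpoint luminescence.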
# Pf growth 48h: inhibits P. falciparum growth in the first generation, 48 h | P. falciparum luciferase growth in erythrocytes, 48 h | Potency, µM (series often up to 28.7 µM), without a hit: at the top dose activity change, negative = inhibition, actives largely listed as inhibitors | hit rate 5.9% among 310,000 | AID 504832; further: potency means the concentration at half of the fitted maximal effect
#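 In quantitative HTS format, infected erythrocytes bearing luciferase-reporter parasites were treated for a single generation at 37 C. Luminescence after adding detection reagent served as the growth measure.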
# HCMV inh: human cytomegalovirus inhibition; HFF cells, HCMV-luciferase reporter, 72 h; active compounds read low; activity change, negative = inhibition, % at 57.5 µM; hit rate 4.5% among 410,000; in the data active means activity change below about -60%; inconclusive means no clear call, values can overlap the other calls; inactive means above about -39%
#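 Two compound doses tested in HFFs infected with HCMV-luciferase, MOI 1 PFU/cell, 72 h at 37C. Lysate luminescence read with OneGlo; data normalized against buffer-only and 10uM Salinomycin inhibitor controls.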
# * marks the source's active call; other numbers are inactive results; i = inactive; ? = inconclusive; · = not tested or not shown; ! = a repeat was not active; [ ] = dose if it differs, or a comment. Unless noted, the call rests on the fitted dose curve; in most records, active means well fitted inhibition curve with a large enough effect; inconclusive means small, poorly fitted or top-dose-only effect, or another doubt; inactive means no such curve, though single readings can be large or run the other way. On the % scale 0 is the no-effect control and ±100 the full control effect.
SMILES,HCV inhibitor,Pf growth 96h,Pf growth 48h,HCMV inh
CN(C)c1cc(C(F)(F)F)nc(-c2ccccn2)n1,10%,32%,-9%,-23
COc1ccc(NC(=S)N(CCCN2CCOCC2)Cc2cn(C)c3ccccc23)cc1OC,?,4.1µM*,?,-87*
CSc1nc(Oc2ccc(Cl)cc2)c2sccc2n1,2%,9.3µM*,?,-15
Cc1c(CC(=O)NCCc2ccccc2F)c(=O)oc2cc(O)c(Cl)cc12,·,·,·,-16
CC(=O)c1cccc(NC(=O)c2c(N3CCCC3=O)c3cc(F)ccc3n2C)c1,·,·,·,8
CCN(CC)c1ccc(NS(=O)(=O)c2ccc3c(c2)CCCN3C(C)=O)c(C)c1,·,·,·,-30
CCN(CC)CCC(c1ccc(OC)cc1)c1c(O)cc(OC)cc1OC (configuration not stated),-14%,1.3µM*,1.3µM*,-11
CN1/C(=C\C(=O)c2cccs2)C(C)(C)c2ccccc21,25%,21%,9.3µM*,-22
Cc1cc(NC(=O)CCCn2ccc([N+](=O)[O-])n2)n(Cc2ccc(F)cc2)n1,?,-22%,1%,-84*
Cc1ccccc1C1c2[nH]c3ccccc3c2C[C@H]2C(=O)N(c3ccccc3C(=O)NCCCN3CCOCC3)C(=O)N12 (some centres not stated),1.1µM*,12µM*,?,-1
O=C(O)c1ccc(CNCc2ccccc2Cl)s1,·,·,·,-13
O=C(COC(=O)/C=C/c1ccc(Cl)cc1Cl)Nc1cccc(S(=O)(=O)NC2=NCCC2)c1,·,·,·,-69*
Cc1cccc(NC(=O)N2CCC(N3CCN(Cc4ccccc4)C(=O)C3=O)CC2)c1C,·,·,·,14
CC(=O)Nc1c(Cl)cc2c(c1Cl)C(=O)c1ccccc1-2,11µM*,·,·,-39
Cc1ccc(S(=O)(=O)c2cnc(SCC(=O)Nc3ccc4c(c3)OCCO4)[nH]c2=O)cc1,·,·,·,10
CCn1ncc(C2=NOC(C(=O)Nc3cc(OC)c(Cl)cc3OC)C2)c1C (configuration not stated),-11%,?,10%,-28
COc1ccc(C)cc1NC(=O)C1CCN(S(=O)(=O)c2cc(Br)cc3c2N(C(C)=O)CC3)CC1,·,·,·,11
O=C(CCN1C(=O)/C(=C/c2ccccc2Cl)SC1=S)NC1CCS(=O)(=O)C1 (configuration not stated),15%,?,4%,-25
Cc1cc(C)c(Cn2c(C)c(CNCCCc3ccccc3)c(C(=O)O)c2C)c(C)c1,·,·,·,9
COc1ccc(/C=C/c2nc(-c3ccccc3)cc(=O)[nH]2)cc1,-6%,3%,?,-7
Cc1scc(C(=O)N/N=C/c2ccco2)c1C,1%,85%,147%,13
CC1(C)CC(Nc2ccc(Nc3ccccc3)cc2)CC(C)(C)N1,-19%,7.4µM*,3.3µM*,-37
Cc1sc2nc(CSc3ccccc3)nc(NCCN(C)C)c2c1C,?,5.9µM*,?,-17
Cc1ccc(N(C)C(=O)n2cnc3ccccc32)cc1,3%,9.3µM*,3.7µM*,-40
CCOc1cc(C(=O)O)cc(Cl)c1OCC#N,32%,7.4µM*,6%,-7
SMILES,HCV inhibitor,Pf growth 96h,Pf growth 48h,HCMV inh
CCN1CCN(CCCNC(=O)c2cc3c(s2)-c2ccccc2OC3)CC1,7.1µM*,?,?,-108*!
CC(=O)Nc1cc(C(=O)Nc2ccc3c(c2)N(C)C(=O)c2ccccc2S3)ccc1C,·,·,·,2
C#CCSc1nnc(-c2ccc(C)cc2)o1,5%,1.2µM*,i,18
CCc1cccc(C)c1NS(=O)(=O)c1cc2[nH]c(=O)c(=O)[nH]c2cc1C,·,·,·,-11
COc1ccccc1C(CNC(=O)c1ccc(OCc2c(C)noc2C)cc1)N1CCCC1 (configuration not stated),?,10µM*,10µM*,-13
CN1/C(=C\C=C(C#N)C#N)C(C)(C)c2ccccc21,5%,?,11%,-3
CS(=O)(=O)N1CCN(c2ccc(NC(=S)NC(=O)c3ccccc3[N+](=O)[O-])cc2)CC1,13µM*,24%,22%,-30
O=C(N[C@H]1CCC(=O)N([C@H](CSc2ccccc2)Cc2ccccc2)CC1)OCc1ccccc1,?,8.3µM*,?,-3
O=S(=O)(c1ccc2c(c1)OCCO2)N1CCC(c2nc3ccccc3[nH]2)CC1,4%,·,?,3
O=C(COc1ccc(Cl)cc1)NCc1nnc2c3ccccc3c(-c3ccccc3)nn12,7%,13µM*,-20%,?
CC(C)(C)c1nc2c(Br)cc(Br)cc2c(=O)o1,20%,0.37µM*,12%,41
CC(C)CCn1c(=O)c2sccc2n2c(CCCC(=O)N3CCC(N4CCCCC4)CC3)nnc12,13µM*,34%,?,?
CCOC(=O)C(CNc1ccc(O)cc1)NC(=O)c1ccccc1 (configuration not stated),·,·,·,-5
Cc1ccc(Cl)cc1N1CCN(C(=O)Cn2ncc3c([nH]c4ccccc43)c2=O)CC1,·,·,·,7
O=C(c1ccc(F)cc1F)C1CCN(c2ccc([N+](=O)[O-])cn2)CC1,4.5µM*,14%,27%,-77*
Cc1cc(C)c(C)c(OCC(=O)N2CCOCC2)c1,7%,13µM*,·,8
Cc1ccc2nc(Cl)c3cc(C(=O)NCCCN4CCCC4)sc3c2c1,8.9µM*,58%,?,-35
O=C(N[C@H]1CCC(=O)N([C@H](CSc2ccc(Br)cc2)Cc2ccccc2)CC1)OCc1ccccc1,?,·,·,41
O=C1CC2(CCN(C(=O)c3ccc(Cl)cc3)CC2)Oc2ccccc21,11%,?,-6%,-20
Cc1cccc(NC(=O)CN2C(=O)C(c3ccccc3)=NC23CCC(C)CC3)c1 (configuration not stated),·,·,·,-61*
O=c1c2ccccc2sn1-c1ccc(Cl)cc1Cl,·,·,·,-95*
CC(=O)OCC1=C[C@@H]2OC(=O)C3=CO[C@@H](O[C@@H]4O[C@H](CO)[C@@H](O)[C@H](O)[C@H]4O)[C@H]1[C@@H]32,5%,42%,4%,4
O=C(Nc1cccnc1)c1ccc(Cl)c(S(=O)(=O)N2CCOCC2)c1,-6%,-23%,-26%,-23
COc1ccc(-c2c(-c3ccccc3OC)sc3ccccc23)cc1OC,?,9.3µM*,?,-9
O=C(NCc1ccccc1)C1CCN(S(=O)(=O)c2ccc3c(c2)CCCN3C(=O)C2CCC2)CC1,·,·,·,-23
C(=N\Nc1nc(N2CCOCC2)nc(N2CCOCC2)n1)/c1ccco1,·,?,7%,·
Cc1ccc(NC(=O)c2nnn(CC(=O)Nc3ccc4c(c3)OCO4)c2N)cc1C,5%,0%,23%,37
CCn1ccnc1CN(C)Cc1cn(-c2cccc(C)c2)nc1-c1cccc(F)c1,3.5µM*,?,?,-38
C[C@@H](c1ccccc1)N1C[C@H]2CCCN2c2cc(Br)ccc2S1(=O)=O,11µM*,·,·,-13
O=C(CSc1nnnn1-c1ccc(Cl)cc1)Nc1cccnc1Cl,-29%,34%,6%,-71*

# Source: PubChem BioAssay (National Center for Advancing Translational Sciences (NCATS))
